Bioassay records as filed in PubChem.
Most compounds without a hit are left out; they make up all but 4% or so of the library.
BoNT-F LC inh: BoNT F light chain protease inhibition | Multiplex microsphere protease cleavage assay, flow cytometry | inhibition, % at 10 µM | hit rate 0.22% among 360,000; in the data active = inhibition above about 35%, passing the limit was not always enough; inconclusive = no clear call, values can overlap the other calls; note: plate controls were buffer without enzyme for full effect and enzyme alone for no effect
Bead autofluor: compound fluorescence in toxin protease inhibitor counterscreen; fluorescence intensity (concentration not given with the values); hit rate 3.1% among 360,000; AID 624483; compound autofluorescence counterscreen, microsphere flow cytometry; hits give high values; in the data active = fluorescence intensity above about 16000; inconclusive = no clear call, values can overlap the other calls
Anthrax LF prot: anthrax lethal factor protease inhibition; inhibition, % at 10 µM; multiplex microsphere protease cleavage assay, LF; P15917; hit rate 0.12% among 360,000; AID 588501; note: plate controls were buffer without enzyme for full effect and enzyme alone for no effect
Target sequence (P15917 whole entry, looked up): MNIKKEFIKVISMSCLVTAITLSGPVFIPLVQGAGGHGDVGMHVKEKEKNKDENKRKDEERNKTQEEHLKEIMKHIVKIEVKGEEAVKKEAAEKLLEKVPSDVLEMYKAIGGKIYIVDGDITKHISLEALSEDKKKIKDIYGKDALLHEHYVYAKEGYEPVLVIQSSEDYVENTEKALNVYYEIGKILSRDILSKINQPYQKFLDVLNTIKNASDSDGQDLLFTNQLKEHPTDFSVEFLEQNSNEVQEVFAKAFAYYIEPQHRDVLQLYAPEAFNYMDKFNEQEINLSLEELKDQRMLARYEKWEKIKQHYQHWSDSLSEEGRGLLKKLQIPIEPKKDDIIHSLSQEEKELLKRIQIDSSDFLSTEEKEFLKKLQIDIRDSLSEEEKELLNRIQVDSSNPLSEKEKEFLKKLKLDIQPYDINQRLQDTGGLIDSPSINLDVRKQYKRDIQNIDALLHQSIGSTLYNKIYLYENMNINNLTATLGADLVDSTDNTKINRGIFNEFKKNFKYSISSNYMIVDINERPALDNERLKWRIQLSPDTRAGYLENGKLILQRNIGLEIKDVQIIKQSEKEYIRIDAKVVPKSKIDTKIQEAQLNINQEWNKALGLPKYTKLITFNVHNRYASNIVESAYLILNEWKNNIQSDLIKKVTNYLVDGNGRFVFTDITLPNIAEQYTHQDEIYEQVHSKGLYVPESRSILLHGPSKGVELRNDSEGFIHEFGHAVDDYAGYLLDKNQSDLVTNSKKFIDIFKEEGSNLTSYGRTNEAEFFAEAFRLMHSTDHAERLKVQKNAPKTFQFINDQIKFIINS
MazF activator: increases E. coli MazEF RNase cleavage of RNA; P0AE70; FAM/BHQ RNA-DNA oligo cleavage fluorescence, 5 h; activation, % at 20 µM; hit rate 0.32% among 350,000; AID 504720; in the data active = activation above about 50%
DUSP3 inh: blocks human VHR1 dual specificity phosphatase | inhibition, % at 13.3 µM | AID 1654 | hit rate 0.52% among 290,000 | P51452 | recombinant VHR phosphatase, pNPP absorbance; in the data active = inhibition above about 50%
BoNT A protease: BoNT A light chain protease inhibition. multiplex microsphere protease substrate cleavage, flow cytometry. inhibition, % at 10 µM. hit rate 0.17% among 360,000; note: plate controls were buffer without enzyme for full effect and enzyme alone for no effect
Starred values were filed as active, the others as inactive; ? = inconclusive; nt = no result shown. Cut-off read from the data, not from the text of the source, unless noted: active = inhibition above about 30%; inconclusive = no clear call, values can overlap the other calls; inactive = below that.

SMILES	BoNT-F LC inh	Bead autofluor	Anthrax LF prot	MazF activator	DUSP3 inh	BoNT A protease
CCOc1cc(-c2nc3ccccn3c2NCC2CCCO2)ccc1O (centres undefined)	-8.6	22229*	2.7	3.3	2.4	-8.8
COc1ccc(N2C(=O)CC(N3CCN(c4ccccc4)CC3)C2=O)cc1 (centres undefined)	?	4085	1.3	5.7	26.2	-0.3
O=C(Nc1ccc(Cl)cc1C(=O)NCC1CCCO1)c1ccco1 (centres undefined)	-3.2	23431*	1.3	-3.8	17.8	-1.7
CCN1C(=O)/C(=C\N(C)C)c2ccccc21	-12.6	7006	-9.1	5.6	8.8	-1.8
COC(=O)c1cn(C(=O)c2ccc(OC)cc2)c2ccccc12	36.3*	4142	-8.1	-2.2	7.4	0.7
COc1ccc(NC(=O)C2CCN(Cc3cnn(-c4ccccc4)c3-n3cccc3)CC2)cc1OC	-3.4	2874	-1.4	-6.3	3.6	-0.2
COc1ccc(CNC(=O)CN(Cc2ccccc2)C(=O)c2csnn2)cc1	18.0	3957	-0.3	-6.2	41.3	1.1
Cc1nc2[nH]c(=O)c3c(n2n1)NC1=C(C(=O)CC(C)(C)C1)C3c1ccc(F)cc1 (centres undefined)	-4.9	5199	-3.6	-0.2	11.3	0.4
O=C(NCc1ccco1)c1cccc(S(=O)(=O)N2CCCC2)c1	5.8	3677	7.4	3.2	17.1	0.5
CC1(C)CC(=O)C2=C(C1)NC(=O)C21C(C(=O)OC(C)(C)C)=C(N)Oc2ccc(Br)cc21 (centres undefined)	2.6	22960*	0.0	-4.3	13.7	1.6
CCOC(=O)N1CCC(NC(=O)CSCc2nc(-c3ccc(OC)c(OC)c3)oc2C)CC1	-3.1	20515*	-0.1	3.4	32.2	?
COc1ccc(C(=O)Nc2cc(C)on2)cc1	1.5	16745*	-2.5	4.5	13.8	-0.3
CCc1ccc(C(O)c2ncc(-c3ccccc3C)[nH]2)cc1 (centres undefined)	4.4	2840	-3.3	nt	nt	-0.1
COc1ccccc1C(=O)OCCN=C1NS(=O)(=O)c2ccccc21	-21.7	2804	13.3	-11.1	34.4	1.3
O=[N+]([O-])c1cccc2ccc(/C=C/c3ccc(F)cc3)nc12	-13.8	10883	0.7	-15.5	5.7	0.2
CCOc1cc(C2NN=C(c3ccc(C)cc3)S2)ccc1O (centres undefined)	-11.7	2047	-1.1	5.8	-8.5	-0.3
FC(F)C(F)(F)C1=CC(c2ccccc2)=NCCN1	-2.2	2658	-2.7	6.9	8.4	0.2
CCCc1nc(SCc2cccnc2)c2c(=O)n(C)c(=O)n(C)c2n1	-5.9	4538	-5.7	6.6	2.4	0.4
CN(C(=O)c1cccc(Cl)c1)C1CCCN(Cc2ccccc2F)C1 (centres undefined)	-1.9	4390	-1.6	6.5	1.0	0.3
COc1ccc(NC(=S)NNC(=O)OC(C)(C)C)cc1OC	-3.8	24133*	-2.8	-0.9	7.8	?
O=C(NCC1CCCC(CNC(=O)N2CCc3ccccc32)C1)N1CCc2ccccc21 (centres undefined)	-1.2	21215*	-4.4	1.5	-18.3	0.5
O=C(Cn1nnc(-c2ccc(N3CCOCC3)cc2)n1)N1CCOCC1	nt	nt	nt	7.7	22.6	nt
Cc1ccc2c(c1)[C@H]1[C@H](CO2)[C@H](c2ccccc2)[C@]2(C)C(=O)Nc3ccc(Br)cc3C(=O)N12	-2.1	4022	3.3	-17.4	nt	-0.6
COc1cc(/C=C2\SC(=S)N(Nc3ncc(C(F)(F)F)cc3Cl)C2=O)ccc1O	8.7	3843	24.5	-88.4	32.9	24.0
C=CCOc1c(CNc2ccc(C(=O)O)cc2)cccc1OC	-2.9	2150	-2.3	0.4	-4.8	0.4
SMILES	BoNT-F LC inh	Bead autofluor	Anthrax LF prot	MazF activator	DUSP3 inh	BoNT A protease
Cc1c(Cl)c(C(=O)NC2C3CC4CC(C3)CC2C4)nn1C (centres undefined)	0.5	21785*	-5.2	-1.0	-4.7	?
Cc1ccc(-n2c(C)cc(C(=O)COC(=O)c3c(C)noc3C)c2C)cc1	-3.0	23721*	-3.2	0.4	-4.2	0.3
CCOc1ccc(S(=O)(=O)N2CCN(C(=O)COc3ccc(Br)cc3)CC2)cc1	-2.5	2943	6.3	-2.4	nt	-0.4
CCSCCNC(=O)c1cc(-n2cnnc2)ccc1Cl	2.0	21120*	-10.5	0.5	-7.5	?
Cc1c(NC(=O)CN2C(=O)NC(C)(c3ccc(OC(F)F)cc3)C2=O)c(=O)n(-c2ccccc2)n1C (centres undefined)	3.2	?	-6.6	0.5	nt	1.7
O=C(Nc1ccccc1Cl)c1ccccc1Oc1ccc(C(F)(F)F)cc1[N+](=O)[O-]	-0.1	4868	1.6	2.8	21.9	1.8
Cc1ccc2c(c1)CCCN2C(=O)c1ccco1	-1.2	22783*	-1.1	-1.0	8.7	1.6
CCc1cccc(NC(=O)CCc2nc(-c3cccs3)no2)c1	-8.7	5753	-3.7	10.5	-1.9	0.3
COc1ccccc1-c1ccc(NC2CCCCC2)nn1	-1.5	23544*	6.7	0.8	-17.6	2.9
Cc1cc(C(=O)Nc2sc(C)c(C)c2C#N)c(C)o1	-1.8	16457*	1.8	6.9	11.9	?
COc1cccc(CN2C(=O)CN(C3CCCCC3)C(=O)C2c2ccc(F)cc2)c1 (centres undefined)	-4.4	11562	-0.9	-5.7	11.6	-1.0
N/C(=N\OC(=O)COc1ccccc1Cl)c1ccc(Cl)cc1	?	4032	3.6	-9.0	13.6	1.1
CC(NC(=O)C1CCCN(C(=O)N(C)C)C1)c1ccccc1 (centres undefined)	-1.5	20508*	-2.2	-3.9	21.8	0.2
CN1CCN(CCc2nc3cc(NC(=O)c4ccco4)ccc3n2C)CC1	nt	nt	nt	-1.5	12.8	nt
CCOC(=O)CSc1nc2ccccc2n1CC(=O)NC(C)(C)C	-3.8	21055*	-0.8	-1.1	18.9	-3.2
CCOC(=O)c1ccc(NC(=O)Nc2ccc3c4c(cccc24)C(=O)N3CC)cc1	-2.2	21257*	0.5	35.2	27.0	-1.7
CC(C)Sc1nnc([C@@H](N)Cc2c[nH]c3ccccc23)o1	1.8	18809*	-4.9	-2.8	24.4	?
CC(C)C(=O)Nc1ccc2oc(-c3cc(F)c(F)cc3Cl)nc2c1	0.0	24150*	0.8	16.9	40.3	-1.0
Cc1cc(C(C)(C)C)cc(S(=O)(=O)Nc2ccc(O)c(C(=O)O)c2)c1C	2.9	20140*	0.1	-1.6	29.6	?
COc1ccc(CCn2c(=S)[nH]c3cc(C(=O)NCc4ccco4)ccc3c2=O)cc1OC	-1.5	20732*	0.9	5.4	8.5	-3.6
CCOC(=O)c1[nH]c(C)c(C(=O)NC(C)CC)c1C (centres undefined)	-4.1	5433	1.1	2.2	12.4	-0.4
